Structures are written as SMILES. Records with an inconclusive call do not appear. Activity calls are given as the source filed them. Calls come from the whole dose curve; as a rule, active = well fitted inhibition curve with a large enough effect; inconclusive = small, poorly fitted or top-dose-only effect; inactive = no such curve, though single readings can be large or run the other way. Numbered stars: 1 amine (or outer) side, 2 acyl side, 3 side chain; on linkers, the order of the positions; unused ones are H or OH. Square brackets hold non-standard residues; d marks the D form. Peptide text beside a SMILES is read from it. X1 = O=C([C@@H](CC(O)CCl)O[*:1])[*:2]; aIle = CC[C@@H](C)[C@H](N)C(=O)O; NMeV = CN[C@H](C(=O)O)C(C)C; NMeA = CN[C@@H](C)C(=O)O; βAla = NCCC(=O)O

The test system of this assay is zebrafish Abcb4 (ABCB1 homolog). Put plainly: qHTS for characterization and localization of zebrafish homologs of the human ABCB1 multidrug transporter: ABCB4 transfected cells. Particulars: CellTiter-Glo viability luminescence, 72 h; series mostly up to 15.2 µM. From the text: The zebrafish has emerged as a potential model to study the blood-brain barrier (BBB) given its similarities with mammalian systems. However, little information has been available with regard to homologous ATP-binding cassette transporters expressed at the zebrafish BBB. Two transporters that are highly expressed at the human BBB are P-glycoprotein (P-gp, encoded by the ABCB1 gene) and ABCG2 (encoded by the ABCG2 gene). In this study, we focus on characterization of P-gp homologs in the zebrafish, which has two genes that are homologous to human ABCB1 - abcb4 and abcb5. We generated stably-transfected cell lines to determine their substrate specificities. […] Zebrafish abcb4 also colocalized with claudin 5 expression in brain endothelial cells.
A high-throughput screen was performed as previously described on empty vector transfected cells, P-gp-overexpressing MDR-19 cells and cells transfected with full-length zebrafish abcb4 (ZF Abcb4) or abcb5 (ZF Abcb5). Briefly, cells were plated into 1536-well plates at a density of 500 cells/well in 5 uL media. P-gp substrate compounds (approximately 90) selected from our previous study were then added at varying concentrations using a 1536-head pin tool (Kalypsis, San Diego, CA) and plates were incubated at 37C in 5% CO2 for 72 h. CellTiter-Glo reagent (Promega) was dispensed into the wells, incubated for 5 min and luminescence was read on a ViewLux instrument (Perkin-Elmer).
Cytotoxic compounds were defined as those that yielded a curve class of -1.1, -1.2, -2.1, -2.2, -2.3, or -2.4, a maximum response of >50% and an AC50 of < 10 uM. All compounds from screening analysis were tested in Vector (empty vector control), MDR-19 (P-gp overexpressing), zebrafish abcb4 (ZF Abcb4) and abcb5 (ZF Abcb5) expression cell lines.
1. Tobie D Lee, Olivia W Lee, Kyle R Brimacombe, Lu Chen, Rajarshi Guha, Sabrina Lusvarghi, Bethilehem G Tebase, Carleen Klumpp-Thomas, Robert W Robey, Suresh V Ambudkar, Min Shen, Michael M Gottesman, Matthew D Hall. A High-Throughput Screen of a Library of Therapeutics Identifies Cytotoxic Substrates of P-glycoprotein. […]
Turning to `CC[C@@H](C)[C@@H]1NC(=O)[C@@H]2CCCN2C(=O)[C@@H](CC(O)CCl)OC(=O)CCNC(=O)[C@H](C)N(C)C(=O)[C@H](C(C)C)N(C)C1=O` (stereo partly drawn) (cyclo([NMeA][βAla][X1]P[aIle][NMeV])), the Potency entry is “inactive”.
Under `C[C@@H]1[C@@H](CC(C[C@H]2O[C@@H]3O[C@]4(C)CC[C@@H]5[C@H](C)CC[C@@H]([C@H]2C)[C@@]35OO4)C[S+](=O)([O-])c2ccc(COC(=O)N(C)C)cc2)O[C@@H]2O[C@]3(C)CC[C@H]4[C@H](C)CC[C@@H]1[C@@]24OO3` (stereo partly drawn) stands 2350 nM (active); under `C=CCON=C(C[C@H]1O[C@@H]2O[C@]3(C)CC[C@@H]4[C@H](C)CC[C@@H]([C@H]1C)[C@@]24OO3)[C@H]1O[C@@H]2O[C@]3(C)CC[C@H]4[C@H](C)CC[C@@H]([C@@H]1C)[C@@]24OO3`, 1870 nM (active).

(Values after PubChem BioAssay AID1508635 (National Center for Advancing Translational Sciences (NCATS), 2021).)
